Most compounds without a hit are left out; they make up all but 3.6% or so of the library.
BoNT A protease – inhibitors of Botulinum neurotoxin A light chain protease | multiplex microsphere protease substrate cleavage, flow cytometry | inhibition, % at 10 µM | 360,000 tested, 0.17% active; note: plate controls were buffer without enzyme for full effect and enzyme alone for no effect
BJeLR lethal – kills HRASV12-expressing BJeLR cells; BJeLR (HRASV12) viability, CellTiter-Glo ATP luminescence, 48 h; inhibition, % (concentration not given with the values); 300,000 tested, 0.17% active; in the data active = inhibition above about 50%; inconclusive = no clear call, values can overlap the other calls
SARS 3CLpro inh – SARS-CoV 3CLpro protease inhibition; 290,000 tested, 0.14% active; inhibition, % at 6 µM; recombinant SARS-CoV 3CLpro, quenched FRET peptide cleavage; in the data active = inhibition above about 12%
BoNT-F LC inh – blocks Botulinum neurotoxin F light chain protease. inhibition, % at 10 µM. 360,000 tested, 0.22% active. Multiplex microsphere protease cleavage assay, flow cytometry; in the data active = inhibition above about 35%, passing the limit was not always enough; inconclusive = no clear call, values can overlap the other calls; note: plate controls were buffer without enzyme for full effect and enzyme alone for no effect
Bead autofluor – compound fluorescence in toxin protease inhibitor counterscreen; fluorescence intensity (concentration not given with the values); 360,000 tested, 3.1% active; compound autofluorescence counterscreen, microsphere flow cytometry; active compounds read high; in the data active = fluorescence intensity above about 16000; inconclusive = no clear call, values can overlap the other calls
Anthrax LF inh2 – anthrax lethal factor protease inhibition; P15917; inhibition, % at 10 µM; 360,000 tested, 0.12% active; multiplex microsphere protease cleavage assay, LF; note: plate controls were buffer without enzyme for full effect and enzyme alone for no effect
Target sequence (P15917 whole entry, looked up): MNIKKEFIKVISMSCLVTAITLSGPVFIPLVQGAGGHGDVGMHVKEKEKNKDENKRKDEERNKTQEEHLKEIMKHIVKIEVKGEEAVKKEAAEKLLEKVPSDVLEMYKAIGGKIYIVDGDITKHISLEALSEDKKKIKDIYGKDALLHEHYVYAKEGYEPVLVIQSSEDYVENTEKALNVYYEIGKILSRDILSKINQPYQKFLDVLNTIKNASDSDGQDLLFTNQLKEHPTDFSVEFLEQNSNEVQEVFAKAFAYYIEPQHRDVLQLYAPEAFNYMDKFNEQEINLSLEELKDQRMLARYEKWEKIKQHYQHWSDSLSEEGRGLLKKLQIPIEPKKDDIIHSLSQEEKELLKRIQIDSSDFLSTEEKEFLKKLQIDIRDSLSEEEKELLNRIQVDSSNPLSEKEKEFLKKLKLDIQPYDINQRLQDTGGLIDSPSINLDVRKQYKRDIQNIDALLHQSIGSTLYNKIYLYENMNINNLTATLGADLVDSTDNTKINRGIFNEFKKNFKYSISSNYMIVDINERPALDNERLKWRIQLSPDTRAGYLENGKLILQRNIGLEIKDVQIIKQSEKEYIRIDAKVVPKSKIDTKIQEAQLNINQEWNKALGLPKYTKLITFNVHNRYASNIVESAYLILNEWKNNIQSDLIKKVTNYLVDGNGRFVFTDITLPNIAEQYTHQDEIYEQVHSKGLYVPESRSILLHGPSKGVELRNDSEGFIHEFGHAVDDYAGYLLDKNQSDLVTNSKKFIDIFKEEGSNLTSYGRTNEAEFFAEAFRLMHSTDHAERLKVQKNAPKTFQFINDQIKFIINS
Starred values were filed as active, the others as inactive; ? = inconclusive; . = no result given; ! = not active in a repeat. Cut-off read from the data, not from the text of the source, unless noted: active = inhibition above about 30%; inconclusive = no clear call, values can overlap the other calls; inactive = below that.

SMILES | BoNT A protease | BJeLR lethal | SARS 3CLpro inh | BoNT-F LC inh | Bead autofluor | Anthrax LF inh2
COc1ccc(S(=O)(=O)Nc2ccc(NC(C)=O)cc2)cc1 | -4.5 | 15.5 | -3.2 | -6.0 | 23841* | -2.5
O=C1CSc2ccc(C(=O)NCCC3=CCCCC3)cc2N1 | ? | 3.8 | -2.1 | 2.3 | 23017* | -0.8
CC(C)CN1C(=O)c2ccc(NC(=O)c3ccco3)cc2C1=O | -1.9 | -6.8 | 2.1 | 1.6 | 4241 | -6.5
Cc1ccc2nc(C3CCCCC3)c(CC(C)(C)C)n2c1 | -0.8 | . | . | -10.1 | 4288 | -2.6
CC1CCCCN1C(=O)COC(=O)C1CCN(S(=O)(=O)c2ccc3c(c2)OCCO3)CC1 (configuration not stated) | -46.1 | 1.5 | . | -80.3 | 17025* | -7.9
O=C(NCc1cccc(C(F)(F)F)c1)c1csc(COCCO)n1 | 0.9 | . | . | -5.5 | 2784 | -8.1
Cc1cccnc1Sc1c([N+](=O)[O-])ncn1C | 1.1 | -0.5 | 5.2 | -1.4 | 8836 | -4.6
Cc1cc(C)nc(SCC(=O)NC2=NN=C(c3ccc(Br)cc3)CS2)n1 | ? | 8.4 | 2.5 | -6.6 | 24625* | -3.1
COc1ccc(C(=O)NC(CC(C)C)C(=O)O)cc1OC (configuration not stated) | ? | -2.5 | 0.8 | -4.4 | 20991* | -2.9
COc1ccc(C(=O)NCCn2cc(SCC(N)=O)c3ccccc32)cc1 | -0.9 | 1.7 | 0.3 | 2.7 | 5998 | -9.1
CCN1C[C@@H]2[C@@H]3C(=O)N(C)C(=O)[C@@H]3[C@](C)(C1=O)N2C(=O)c1ccc(Br)cc1 | 0.2 | . | . | -8.0 | 3339 | -2.0
CC(C)S(=O)(=O)N1CCCC(c2cc(C(=O)Nc3ccc(F)c(Cl)c3)no2)C1 (configuration not stated) | -0.3 | . | . | 4.3 | 3840 | 6.8
COc1cc2c(cc1NC(=O)CSc1ccccn1)oc1ccccc12 | ? | 4.8 | -2.7 | -3.4 | 20567* | -2.9
Cc1cc(C)nc(NC(=O)c2cccc(Cl)c2)n1 | 1.6 | 3.5 | 6.3 | 0.1 | 22692* | 1.7
O=C1CC(N2CCN(Cc3ccccc3)CC2)C(=O)N1 (configuration not stated) | 0.9 | -0.5 | 4.1 | 2.6 | 2595 | -1.2
Cc1ccccc1NC(=O)/C(C#N)=C\c1cccnc1 | ? | 4.4 | -4.5 | -5.7 | 17365* | -0.2
CC(=O)N1CCN(C(=O)c2ccccc2NS(=O)(=O)c2ccc(F)cc2)CC1 | 1.0 | . | . | 5.3 | 8067 | 3.4
Cc1cc(C)cc(N(CCC#N)C(=O)CSc2ncnc3sccc23)c1 | -0.4 | . | . | -0.5 | 2988 | -4.9
c1ccc(Nc2ccccc2Nc2ccccn2)nc1 | -0.8 | 0.7 | -191.5 | -3.4 | 20926* | 0.6
Fc1ccc2c(c1)[C@H]1OCC[C@H]1[C@@H](c1ccco1)N2 | -1.8 | 3.2 | -1.9 | -5.7 | 23934* | -24.4
O=C(NCCC1CCCCN1S(=O)(=O)c1ccccc1)C(=O)NCc1ccc(F)cc1 (configuration not stated) | . | 7.5 | . | . | . | .
O=C(c1cc(-c2cccs2)on1)N1CCOCC1 | -2.4 | 3.8 | -1.8 | -6.1 | 21693* | -0.5
CCCc1nnc(NC(=O)c2cccc(OC)c2)s1 | ? | -14.7 | 3.6 | 8.2 | 21067* | -0.3
OCc1cn(-c2ccc(Cl)cc2)nn1 | -1.1 | 3.6 | -0.3 | -1.9 | 4706 | -4.0
COC(=O)c1ccc(NC(=O)N(c2ccccc2)c2ccccc2)cc1 | 0.3 | 2.0 | -1.5 | 3.0 | 5374 | 0.3
COCCNC(=O)C(c1ccc(F)cc1)N(C(=O)CCC(=O)Nc1nccs1)c1cccc(C)c1 (configuration not stated) | -0.5 | . | 2.2 | -2.4 | 4219 | 1.8
COCCCNC(=O)c1c(N)n(-c2cccc(S(N)(=O)=O)c2)c2nc3ccccc3nc12 | 1.1 | -11.1 | 0.7 | 1.8 | 3151 | 3.7
c1ccc(CSc2nnnn2-c2ccccc2)cc1 | -0.7 | -1.5 | -2.7 | -6.0 | 9762 | -4.5
O=C(Nc1ccnn1C1CCN(C/C=C/c2ccccc2)CC1)c1ccccc1Cl | -239.6 | 1.4 | 4.1 | -410.6 | 56855* | -55.8
O=C(CSc1nn(-c2ccccc2)c(=S)s1)NC(=O)NCc1ccco1 | -1.5 | -11.9 | 3.5 | -1.3 | 23530* | -0.5
